Row | Binder | selected by phage display (TSG101 1-145, Q99816) | selected by phage display (TNKS 174-649, O95271)
1 | TAAIPSAPVLPPPPVH [YLPM1, P49750] | confidence 4 (active) | 
2 | VGAKALPTAPPPPPLP [INF2, Q27J81] | confidence 3 (active) | 
3 | EEDADTMRLQPIGRDK [RSF1, Q96T23] |  | confidence 3 (active)
4 | LPSAPGAEQTAGSLLY [E2F3, O00716] | confidence 2 (active) | 
5 | PTPTAPLLPPQPATPL [EP300, Q09472] | confidence 2 (active) | 
6 | SLPHTPTTPTAPLTPV [FOXP1, Q9H334] | confidence 3 (active) | 
7 | SQPSAPDFVQRGFDSF [UTRN, P46939] | confidence 2 (active) | 
8 | AEPSAPSLPAGPTGVE [TMEM131L, A2VDJ0] | confidence 3 (active) | 
9 | EVLASAPPLPPSTAAP [WASH4P, A8MWX3] | confidence 3 (active) | 
10 | PVVPTAPELQPSTSTD | confidence 3 (active) | 
11 | AVGASAPSAPTAHPQP [DCAF1, Q9Y4B6] | confidence 2 (active) | 
12 | EHAELAPPAPSAPSWG [SHKBP1, Q8TBC3] | confidence 3 (active) | 
13 | MARPDPSAPPSLLLLL [FZD5, Q13467] | confidence 2 (active) | 
14 | VTVVPTAPDPVPADSV [CABIN1, Q9Y6J0] | confidence 3 (active) | 
15 | ARQEPQGQEHQVDNTV [AMOTL1, Q8IY63] |  | confidence 3 (active)
16 | TSVVGFSADGMRPEAI [MAP4K4, O95819] |  | confidence 2 (active)

Row | Binder | selected by phage display (TSG101 1-145, Q99816) | selected by phage display (TNKS 174-649, O95271)
17 | PSALPSVPEPSAPAAP [TRIM47, Q96LD4] | confidence 3 (active) | 
18 | VTLPTAPNMNSEPTLQ [MFSD6, Q6ZSS7] | confidence 3 (active) | 
19 | ATGSDPLWQRLEPAGH [PLCH2, O75038] |  | confidence 4 (active)
20 | MSGLVLGQRDEPAGHR [KLC4, Q9NSK0] |  | confidence 2 (active)
21 | VVVPSAPEVQETTRML [NEO1, Q92859] | confidence 2 (active) | 
22 | SVAKAVQASAPADERI [STOX1, Q6ZVD7] | confidence 3 (active) | 
23 | MMVESASETIRSAPSG [FOXP4, Q8IVH2] |  | confidence 3 (active)
24 | PTAPELRPSTSTDRPV | confidence 3 (active) | 
25 | AEASAPPAPELFSPPV [EME1, Q96AY2] | confidence 2 (active) | 
26 | PSAPDMEDFGLVKLPH [POLE, Q07864] | confidence 2 (active) | 
27 | PQLPHLQRSPPDGQSF [SH3BP2, P78314] |  | confidence 2 (active)
28 | GTREDPAGQETTAITN [LINC01547, P58512] |  | confidence 2 (active)
29 | EVHTAPSAPLAFGSQQ [ZNF589, Q86UQ0] | confidence 3 (active) | 
30 | PSAPLPFVPPPAVPSV [PRRC1, Q96M27] | confidence 4 (active) | 
31 | YLSFRSVGDGLSTSAV [CSB-PGBD3, P0DP91] |  | confidence 3 (active)

Chain of TSG101 1-145, Q99816 (Q99816 1-145): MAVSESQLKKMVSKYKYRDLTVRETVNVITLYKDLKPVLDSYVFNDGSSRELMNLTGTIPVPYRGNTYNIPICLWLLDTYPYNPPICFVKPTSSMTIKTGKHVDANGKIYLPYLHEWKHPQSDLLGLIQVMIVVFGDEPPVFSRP
Chain of TNKS 174-649, O95271 (O95271 174-649): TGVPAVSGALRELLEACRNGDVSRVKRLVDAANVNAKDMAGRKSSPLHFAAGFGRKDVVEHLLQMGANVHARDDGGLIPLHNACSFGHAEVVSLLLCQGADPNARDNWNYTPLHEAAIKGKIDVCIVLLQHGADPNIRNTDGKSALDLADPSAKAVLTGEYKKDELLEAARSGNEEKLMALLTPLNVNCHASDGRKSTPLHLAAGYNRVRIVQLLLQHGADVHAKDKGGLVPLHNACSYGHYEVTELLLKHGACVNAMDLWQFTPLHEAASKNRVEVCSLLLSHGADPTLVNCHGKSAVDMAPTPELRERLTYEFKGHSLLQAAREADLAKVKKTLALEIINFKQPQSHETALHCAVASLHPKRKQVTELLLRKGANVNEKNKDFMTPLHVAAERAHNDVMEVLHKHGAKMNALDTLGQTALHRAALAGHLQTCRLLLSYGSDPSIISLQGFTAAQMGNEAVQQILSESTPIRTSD
